From PubChem BioAssay
Coupling enz = inhibits coupling enzyme system, counter-screen for aldolase hits | coupling enzyme system counterscreen, AmpLite Red fluorescence | activity change, negative = inhibition, % at 58.2 µM, hits read low | actives 0.67% (n = 290,000) | AID 2472; in the data active = activity change below about -30%
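Counterscreen of the coupled detection system alone, without aldolase: glyceraldehyde-3-phosphate coupling enzymes plus AmpLite Red readout. Compounds at 57.5 uM final, 10 min RT preincubation, 20 min RT reaction, fluorescence 525/598 nm.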
TRb SRC2 PPI = TRbeta-SRC2 interaction inhibition; P10828; Potency, µM (titrated, usually from 106 µM), usual class: inhibitors; TRbeta-SRC2 peptide binding, fluorescence polarization; receptor liganded with 1 µM T3; actives 0.065% (n = 280,000); AID 1469; note: nearly all actives have a fitted effect of over 50% in size
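Fluorescence polarization of 20 nM Texas Red SRC2 peptide with 0.6 uM human TRb ligand-binding domain, in Tris buffer with 1uM T3 and 5% DMSO. Incubated 5 hr ambient; normalized to unbound and bound controls.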
HTT cytoprotect = cytoprotection in Huntington HTT-Q103 PC12 cell model. Potency, µM (top dose mostly 56.4 µM), hits mostly activators. actives 0.14% (n = 230,000). AID 1471. PC12 HTT-Q103 induced, cytoprotection, ATP luminescence, 40 h; note: nearly all actives have a fitted effect of over 45% in size
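ATP quantification (ATPlite) reports survival of PC12 cells in which tebufenozide, 100 nM final, switches on Htt exon 1 with 103 glutamines linked to GFP; compounds are titrated.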
KDM4E inh = JMJD2E (human) inhibition; B2RXH2; JMJD2E catalytic domain, FDH-coupled NADH fluorescence (FDH is formaldehyde dehydrogenase); Potency, µM (series often up to 57.1 µM), most hits filed as inhibitors; actives 1.6% (n = 230,000); AID 2147; active = well fitted inhibition curve with a large enough effect, not every such curve was filed as active; inconclusive = small, poorly fitted or top-dose-only effect, or another doubt; inactive = no such curve, though single readings can be large or run the other way; note: nearly all actives have a fitted effect of over 50% in size
Target sequence (B2RXH2 1-337 limits assumed): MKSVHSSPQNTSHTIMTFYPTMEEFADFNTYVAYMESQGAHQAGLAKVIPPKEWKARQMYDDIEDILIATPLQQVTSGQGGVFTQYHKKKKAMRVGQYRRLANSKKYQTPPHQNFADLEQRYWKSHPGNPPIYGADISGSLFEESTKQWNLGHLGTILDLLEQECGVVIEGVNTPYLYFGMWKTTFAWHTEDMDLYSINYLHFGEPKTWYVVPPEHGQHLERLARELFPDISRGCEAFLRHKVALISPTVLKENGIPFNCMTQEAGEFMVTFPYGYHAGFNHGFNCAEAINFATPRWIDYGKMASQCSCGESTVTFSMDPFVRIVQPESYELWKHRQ
HTT aggregate = reduces HttQ103-GFP aggregates in PC12 cells; PC12 HttQ103-GFP aggregates, Acumen cytometry, 40 h; AID 1688; Potency, µM (series often up to 46.1 µM), hits mostly inhibitors; actives 1.1% (n = 220,000); note: nearly all actives have a fitted effect of over 60% in size
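Quantitative HTS on tebufenozide-induced (100 nM) PC12 cells stably expressing polyQ103 Huntingtin exon 1–GFP. Reduction of bright GFP aggregates, detected by laser scanning cytometry after lysis, identified actives across the titration.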
TexasRed fluor = counter-screen for TRb-SRC2 inhibitors: fluorescence interference; TRb/SRC2 Texas Red total fluorescence interference; Potency, µM (highest dose often 106 µM); actives 0.29% (n = 280,000); AID 1479; active = well fitted curve in either direction with a large enough effect; inconclusive = small, poorly fitted or top-dose-only effect
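Human TRβ ligand-binding domain (0.6 uM) and Texas Red SRC2 peptide (20 nM) in Tris buffer with 1 uM T3 and 5% DMSO were incubated with pinned compound for 5 hr at ambient temperature. Total fluorescence was computed as S + 2P (555/632 nm).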
Numbers stand for hits; n = inactive; u = inconclusive; x = no result shown; ! = a repeat was not active; [ ] = another dose, or the depositor's remark. An excerpt weighted towards active compounds, which were near 2% of everything screened. Unless noted, calls come from the whole dose curve; as a rule, active = well fitted curve in the direction sought with a large enough effect; inconclusive = small, poorly fitted or top-dose-only effect, or another doubt; inactive = no such curve, though single readings can be large; an effect the other way counts as inactive or inconclusive.

SMILES | Coupling enz | TRb SRC2 PPI | HTT cytoprotect | KDM4E inh | HTT aggregate | TexasRed fluor
COc1ccc(CNc2ncnc3c2nc2n3CCCC2)cc1 | x | n | x | x | x | 17.8µM[quencher]
Oc1ccc(/C=N/NC(=S)NCCN2CCOCC2)c(O)c1 | n | n | n | 35µM | n | n
O=c1[nH]cnc2nc(-c3ccccc3)c(-c3ccccc3)nc12 | n | n | n[10 µM] | 3.2µM | 14µM | n
Cc1cc(NC(=O)CSCC(=O)N(c2cccc(Cl)c2)C(C(=O)NC2CCCCC2)c2ccc(O)c(O)c2)no1 (centres undefined) | n | n | n[10 µM] | 10µM | n | n
Cc1ccccc1OCCCCn1cnc2ccccc21 | n | n | n | n | 7.08µM | n
O=C(CSc1ccc(Cl)cc1)N1CCN(c2ccc(Cl)cc2[N+](=O)[O-])CC1 | x | n | n | n | 11µM | n
CC(C)c1nc(N2CCN(C(=O)c3ccccc3)CC2)c(C#N)c2c1COC(C)(C)C2 | n | n | n | u | 14.1µM | n
Cc1ccc2ccc3cc(C(=O)Nc4ccc(C)c(F)c4)nc3c2[nH]1 | x | n | x | x | x | n
CN(C)c1ccc(C(=S)N2CCN(c3ccc([N+](=O)[O-])cc3)CC2)cc1 | -30.0 | n | n[10 µM] | n | n[9.22 µM] | n
CC(=O)Nc1ccc(N=Nc2cc(C)ccc2O)cc1 | x | n | x | x | x | u
Cc1ccc(-c2nc3ccc(Cl)cn3c2Nc2ccc3c(c2)OCCO3)o1 | x | n | x | x | x | n
COc1ccc(Cc2nnc(SCc3ccc([N+](=O)[O-])cc3)o2)cc1 | n | n | x | n | 7.1µM | n
CC#CCOCC/C=C1/c2ccccc2C(OC)C1C (centres undefined) | n | n[11.2 µM] | n[10 µM] | x | x | n[11.2 µM]
CCOC(=O)Cn1c(=O)n(CC2CCCO2)c2nc(-c3ccccc3)nc(C(N)=O)c21 (centres undefined) | x | n | x | x | x | n
COc1ccc([N+](=O)[O-])c(OC)c1C(=O)NC(=O)Nc1nc(C)cc(C)n1 | n | n | n[10 µM] | n | n[9.22 µM] | n
O=C(Nc1ccccc1C(=O)O)c1ccc2ccccc2n1 | -39.6 | n | n[10 µM] | n | n | n
N#CC(=C=[N-])c1nc2ccccc2nc1-[n+]1ccccc1 | n | n | u | n | n[9.22 µM] | n
O=C(CN1C2=NCCN2c2ccccc21)c1ccc(Br)cc1 | n | n | n[10 µM] | n | n | n
CCC1CCCCN1S(=O)(=O)c1ccc(C(=O)Nc2nnc(-c3ccccc3Cl)o2)cc1 (centres undefined) | n | n | n[10 µM] | n | 7.9µM | n
O=C(NNc1ccccc1[N+](=O)[O-])Nc1ccc(Cl)c(Cl)c1 | n | n | x | n | 11µM | n
CC(C)CCOc1ccc(C2N=C(N)Nc3nc4ccccc4n32)cc1 (centres undefined) | x | n | x | x | x | 40µM[quencher]
CCC(=O)NC(c1ccccc1OC)c1ccc2cccnc2c1O (centres undefined) | n | n | n[10 µM] | 25.1µM | 3.16µM | n
Cn1cc(-c2nc3cnc(Oc4cccc(Cl)c4)nc3n(C3CC3)c2=O)c2ccccc21 | n | x | n | x | x | x
COc1ccc(-c2cc(=O)oc3cc(OC(=O)C4CCCCC4)c(Cl)cc23)cc1 | n | n | n[10 µM] | n | 0.28µM | n
O=C(CCCC(=O)Nc1ccc(Br)cc1)N/N=C/c1ccccc1 | n | x | x | x | x | x
SMILES | Coupling enz | TRb SRC2 PPI | HTT cytoprotect | KDM4E inh | HTT aggregate | TexasRed fluor
CC(=O)c1c(C(C)=O)c(C)n(-c2ccc(N)c(C)c2)c1C | n | 22µM | n | n | n | 45µM[fluorescent]
O=C(NCc1ccccc1Cl)c1cnc(N2CCCCC2)c2ccccc12 | x | n | x | x | x | 1585µM[quencher]
CC(=O)N1CCN(c2ccc(NCc3ccc(C)cc3)cc2)CC1 | n | n | n[10 µM] | u | n | n
COc1ccc(OCC(=O)NCC(c2ccc(OC)cc2)N2CCCCC2)cc1 (centres undefined) | n | n | x | x | x | n
COc1ccc(-n2c3c(cc(-c4nc(-c5ccc(C)cc5)cs4)c2=O)C(=O)CC(C)(C)C3)cc1 | x | n | x | x | x | n
CCOC(=O)C1=C(N)OC2=C(C(=O)CCC2)C1c1cccs1 (centres undefined) | -40.2 | n | n | n | n | n
Cc1cc(NC(=O)CC(C)C)c(=O)n(Cc2c(F)cccc2Cl)c1 | n | x | x | x | x | x
COc1ccc(NC(=O)C2CCN(S(=O)(=O)c3c(C)noc3/C=C/c3ccco3)CC2)cc1 | x | n | x | x | x | n
COC(=O)CCCC1=CC2=C(c3ccccc3)C(=O)C(C)(OC(=O)C3CCCC3)C(=O)C2=CN1CCCOC(C)C (centres undefined) | n | n[11.2 µM] | n[10 µM] | 3.5µM | x | n[11.2 µM]
CCOc1ccccc1NC(=O)C1CCN(S(=O)(=O)c2cc(Br)cc3c2N(C(C)=O)CC3)CC1 | x | n | x | x | x | n
C=CCc1c(C)nc(C)nc1N/N=C/c1ccccc1O | n | n | n[10 µM] | 3.16µM | u | n
CCCN1CCN(c2ncnc3sc(C(=O)Nc4ccc(OC(F)(F)F)cc4)c(C)c23)CC1 | x | n | x | x | x | n
CC1CCN(C(=S)c2cn(Cc3ccccc3F)c3ccccc23)CC1 | n | n | n | n | 16µM | n
O=C(O)c1ccc(/C=C/c2ccc3cccc(O)c3n2)cc1 | n | n | u | 8.91µM | n | n
Oc1cc2cc(CCN3CCN(c4nsc5ccccc45)CC3)c(Cl)cc2[nH]1 | x | x | n | x | n | x
Cc1cccc(OCC(=O)Nc2ccc(N3CCN(C(=O)c4ccccc4)CC3)cc2)c1 | n | n | n[0.074 µM] | n | 12.6µM | n
O=C(/C=C/c1ccccc1Cl)c1ccccc(=O)c1O | n | n | x | 14µM | u | n
CN(C1=C(NC(=O)c2ccc(Cl)cc2)C(=O)c2ccccc2C1=O)c1ccccc1 | -54.6 | n | n[10 µM] | n | u | n
Nc1ccc(-c2nc3ccc(-c4nc5ccc(N)cc5[nH]4)cc3[nH]2)cc1 | n | n | n | u | x | 45µM[quencher]
Oc1cc(-c2ccccc2)c2ccccc2c1 | -60.3 | n | x | u | n | n
Cc1ccccc1C1=NC(C(F)(F)F)(C(F)(F)F)c2c(n(C)c(=O)n(C)c2=O)N1 | n | n | n[10 µM] | n | n | n
COc1ccc(CNC(=O)CCS(=O)(=O)c2cccc3nonc23)cc1 | n | n | 3.55µM | n | 6.31µM | n
CCN(Cc1ccc(OC)cc1)c1ccc(-c2nc(-c3ccncc3)no2)cc1[N+](=O)[O-] | x | n | x | x | x | n
CCOC(=O)C(NC(=O)Nc1ccc(O)cc1)(c1ccccc1)C(F)(F)F (centres undefined) | -38.9 | u | n[10 µM] | n | n | n
O=C(O)c1cc(NN=C2c3ccccc3-c3ccccc32)ccc1Cl | n | x | x | x | x | x
SMILES | Coupling enz | TRb SRC2 PPI | HTT cytoprotect | KDM4E inh | HTT aggregate | TexasRed fluor
O=C(Nc1ccc2nc(SCC(=O)N3CCCC3)sc2c1)c1cccc(Br)c1 | x | n | x | x | x | n
Nc1ccc(N2CCCCC2)c2nonc12 | -53.2 | u | n[10 µM] | n | n[9.22 µM] | n
O=C(/C=C/c1ccc(/C=C/C(=O)Nc2ccc(C3=NCCN3)cc2)cc1)Nc1ccc(C2=NCCN2)cc1 | n | n | x | x | x | n
COc1ccc(-c2cc3nc(C)c(CCC(=O)N4CCN(c5ccccn5)CC4)c(C)n3n2)c(OC)c1 | n | n | n | 13µM | n | n
Cc1cc(C(=O)N/N=C/c2cc(Br)ccc2OC(=O)c2ccc(Br)cc2)n[nH]1 | n | n | n[10 µM] | n | 10µM | n
CCN(CCO)c1ccc(NC(=S)Nc2cccc(S(=O)(=O)N(C)C)c2)cc1 | -41 | u | n | u | n | n
